# This is a sample that favours compounds with a hit; in the whole collection about 6.6% have one here.
# KB-3-1 cytotox = KB-3-1 parental cell cytotoxicity | KB-3-1 viability, CellTiter-Glo ATP luminescence, 72 h | Potency, µM (top dose mostly 46.1 µM), hits mostly cytotoxic | actives 1.4% (n = 400,000); note: % is set by controls: 0 for no effect and ±100 for the full control effect; nearly all actives have a fitted effect of over 60% in size
#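 72 h, 37 °C compound treatment of KB-3-1 parental cells; CellTiter-Glo added, 10 min, luminescence read. Data corrected against DMSO-only plates and normalized before curve fitting.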
# KB-V1 MDR tox = kills drug-selected multidrug resistant KB-V1 cells; actives 3.4% (n = 400,000); KB-V1 MDR cells viability, CellTiter-Glo, 72 h; AID 1347076; Potency, µM (titrated, usually from 46.1 µM), usual class: cytotoxic; note: % is set by controls: 0 for no effect and ±100 for the full control effect; nearly all actives have a fitted effect of over 60% in size
#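 KB-V1 cells (P-gp-expressing MDR subline of KB-3-1) in phenol-red-free DMEM with 10% FBS were exposed to library compounds over a concentration series for 72 h at 37 degrees C. Viability read by CellTiter-Glo luminescence; concentration-effect curves fitted after normalization.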
# HT1080NT lethal = kills 2HG-producing HT-1080-NT fibrosarcoma cells; HT-1080-NT fibrosarcoma viability, CellTiter-Glo ATP luminescence, 48 h; Potency, µM (series often up to 46.1 µM), without a hit: at the highest dose activity, negative = less viability, usual class: cytotoxic; actives 1.6% (n = 360,000); AID 686970;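 note: NT is the 2HG producing partner of a matched IDH1 knockdown line; 0% = DMSO-treated cells and -100% = media-only wells without cells; nearly all actives have a fitted effect of over 55% in size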
#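 A 48-hour cytotoxicity screen used HT-1080-NT cells plated 2 hours before compound delivery. ATP-based CellTiter-Glo luminescence measured viability, normalized to DMSO and no-cell controls.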
# TGFb inhibitor = TGF-b pathway inhibition; AID 588855; Potency, µM (top dose mostly 46.1 µM), for inactives: at the highest dose activity, negative = inhibition, actives largely listed as inhibitors; actives 1.2% (n = 410,000); HepG2 CAGA-GFP TGF-b/SMAD3 reporter, GFP fluorescence, 18 h; TGF-beta stimulated, 500 pg/mL final; note: % is set by controls: 0 for no effect and ±100 for the full control effect; nearly all actives have a fitted effect of over 65% in size
#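 HEPG2 CAGA-GFP, 1000 cells/well; 2 h settle, 37 C; cpd via pin tool; TGF-b 500 pg/mL final; 18 h, 37 C; GFP imaging ex488/em500-530; %Activity normalised to -TGF-b and +DMSO controls; CRC fit, curve class.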
# HT1080 IDH1KD tx = HT-1080 IDH1 knockdown cell toxicity (counter line). HT-1080 IDH1 knockdown viability, ATP luminescence, 48 h. Potency, µM (top dose mostly 46.1 µM), for inactives: top-dose activity, negative = toxicity, usual class: cytotoxic. actives 2% (n = 360,000). AID 686971;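 note: 0% = DMSO wells and -100% = cell-free medium wells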
#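 HT-1080-IDH1KD cells (IDH1 knocked down), 750/well in RPMI with 5% FBS, treated with compound 48 h at 37 degrees C. Viability by CellTiter-Glo luminescence, normalised to DMSO and no-cell wells; concentration-response curves classed.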
# HepG2 viability = HepG2 cytotoxicity, counter-screen for TGF-b inhibitors; HepG2 CAGA-GFP viability, ATP luminescence, 18 h; Potency, µM (series often up to 46.1 µM), for inactives: top-dose activity change, negative = cytotoxicity, actives largely listed as cytotoxic; actives 0.76% (n = 410,000); AID 588856
#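 CellTiter-Glo luminescence gave cytotoxicity after 18 hours at 37 degrees C. The cells were HepG2 CAGA-GFP in 1% FBS DMEM, stimulated with 500 pg/mL TGF-beta after compound addition. %Activity was normalised to no-cell wells (complete cell-killing) and DMSO (no toxicity), and curves were fitted and classified.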
# An asterisk follows results filed as active; i = inactive; ? = inconclusive; · = no result shown; ! = not active in a repeat; [ ] = remark or other dose. Calls come from the whole dose curve; as a rule, active = well fitted curve in the direction sought with a large enough effect; inconclusive = small, poorly fitted or top-dose-only effect, or another doubt; inactive = no such curve, though single readings can be large; an effect the other way counts as inactive or inconclusive. Potency is the fitted concentration of half-maximal effect.
SMILES,KB-3-1 cytotox,KB-V1 MDR tox,HT1080NT lethal,TGFb inhibitor,HT1080 IDH1KD tx,HepG2 viability
O=C(/C=C\c1ccccc1OC(=O)c1ccccc1F)c1cc2ccccc2o1,i,?,16.4µM*,14.1µM*,?,-43.8%
NC(CCc1ccccc1)c1csc(Nc2ccccn2)n1 (stereo not drawn),i,?,?,?,16.4µM*,-60.0%
COc1ccc2c(c1)[nH]c1c(N3CCSCC3)ncnc12,i,?,?,0.0%,14.6µM*,-29.6%
Clc1ccc(-n2nnnc2-c2cnc3ccc(Cl)cc3c2-c2ccccc2)cc1,?,?,8.3%,19.7%,8.9%,5.0%
Cc1ccc(C)c(NC(=O)CSc2c3c(nc4ccc(Cl)cc24)CCCC3)c1,·,·,·,0.5%,·,0.0%
COC(=O)C1=C(C)N(CC2CC2)C(=NCc2cccc(C(F)(F)F)c2)N[C@H]1c1ccccc1,i,i,-19.5%,-12.8%,-6.6%,-50.6%
c1ccc(-c2nnc3sc(CN4CCc5ccccc54)cn23)cc1,20.6µM*,?,·,-2.9%,·,-5.7%
CCOC(=O)c1c(C)c(C(=O)Nc2ccc(N(C)C)cc2)c(C)n1CC,7.31µM*,4.11µM*,8.91µM*,-19.0%,7.08µM*,2.2%
CC(=O)Nc1ccc(S(=O)(=O)N2CCC(c3nnnn3-c3ccccc3)CC2)cc1,·,·,·,-18.6%,·,-13.8%
COc1ccc(NC(=O)c2cc(F)c(F)cc2Cl)cc1Cl,i,i,11.2%,10.7%,-2.6%,4.7%
Nc1ccc2nc(NC(=O)C3CCCCC3)sc2c1,i,i,-17.8%,2.0%,-1.3%,7.7%
Cc1ccc(S(=O)(=O)N2CCN(S(=O)(=O)c3ccc4c(c3)OCCCO4)CC2)cc1,?,i,·,3.7%,·,4.9%
OCCN(CCO)CC(O)COc1ccc(C23CC4CC(CC(C4)C2)C3)cc1 (stereo not drawn),i,?,-7.5%,17.8µM*,3.9%,-87.9%
c1cc2c(cc1C1=NNC(=NC3CC3)SC1)OCCO2,?,8.2µM*,16.4µM*,?,11.6µM*,-78.3%
COc1ccc(NC(=O)C2CCN(C3=NS(=O)(=O)C(c4ccc(C)c(C)c4)=C3C)CC2)c(OC)c1,i,i,·,-21.0%,·,-13.7%
O=C(N/N=C/c1cc([N+](=O)[O-])ccc1O)c1c[nH]c2ccccc12,?,?,?,?,14.6µM*,-31.4%
O=C(COC(=O)c1ccccc1C(=O)c1ccc(Cl)c([N+](=O)[O-])c1)NC1CCCCCC1,?,i,8.91µM*,?,3.16µM*,-78.1%
CCOC(=O)CSc1nc2cc(C(=O)OC)ccc2c(=O)n1CCN1CCOCC1,i,16.4µM*,1.9%,0.0%,3.1%,3.6%
CC(Nc1cccc2ccccc12)C(=O)N/N=C/c1ccccn1 (stereo not drawn),i,?,14.1µM*,?,7.08µM*,-21.5%
COc1ccc2oc3cc(NCCN(C)C)ccc3c(=O)c2c1,i,i,?,?,?,-14.8%
CNC(=S)N(CCc1c(C)[nH]c2ccc(C)cc12)Cc1ccco1,i,i,-5.4%,-19.6%,-2.4%,-20.3%
COc1ccc(Nc2ncnc3scc(-c4ccc(F)cc4)c23)cc1,i,?,·,?,·,-39.0%
Cc1nc(SCC(=O)Nc2ccccc2)c2oc3ccccc3c2n1,i,i,5.3%,6.2%,-2.0%,12.0%
Clc1ccc(OCCn2cnc3ccccc32)c(Cl)c1,?,16.4µM*,-24.1%,-32.7%,?,-15.8%
O=C(O)C1C(C(=O)Nc2ccc(Cl)cc2)C2C=CC1C21CC1 (stereo not drawn),i,20.6µM*,7.5%,-2.3%,2.4%,-19.4%
SMILES,KB-3-1 cytotox,KB-V1 MDR tox,HT1080NT lethal,TGFb inhibitor,HT1080 IDH1KD tx,HepG2 viability
COc1ccc(-n2ccn(Cc3ccccc3C)c(=O)c2=O)cc1,·,·,·,15.6%,·,-4.9%
COc1cc2c3c(c1)C(C)=CC(C)(C)N3C(=O)C2=O,i,i,10.3µM*,?,3.26µM*,3.4%
Clc1ccccc1-c1nn2c(-c3ccccn3)nnc2s1,i,i,21.2%,4.6%,0.8%,-1.4%
O=C1CCC[C@@H]2Cc3nc4cc5c(cc4cc3[C@@H]3CCN1[C@H]23)OCO5,i,18.4µM*!,-0.1%,2.8%,-0.7%,-14.2%
CCCCC(CC)CNC(=O)c1ccc2c(=O)n(CCOC)c(=O)[nH]c2c1 (stereo not drawn),i,i,·,6.0%,·,1.0%
COC(=O)c1ccc2c(=O)n(CCN3CCOCC3)c(SCC(=O)NCc3ccccc3)nc2c1,i,i,5.2%,1.1%,10.7%,-10.9%
CC(C)Cn1c2c(c(O)c(C(=O)Nc3nccs3)c1=O)CCCC2,?,7.31µM*,4.3%,0.3%,?,-0.8%
CCOC(=O)c1nc(NNC(=O)c2ccc([N+](=O)[O-])cc2)sc1C,18.4µM*,?,?,?,7.31µM*,-55.2%
COc1ccc(-n2c(-c3ccc(Br)cc3)n[nH]c2=S)cc1,i,i,-3.0%,8.4%,6.0%,22.2%
Nc1cc(=O)[nH]c(SCCOc2ccccc2)n1,?,5.17µM*,5.4%,2.8%,1.3%,-2.3%
CCOc1ccc(NC(=O)CSc2nnc(CC)c(CC)n2)cc1,i,i,·,-19.7%,·,-32.9%
Cc1c(C(=O)NC(C)c2ccccc2)c(-c2ccccc2)nn1-c1ccccc1 (stereo not drawn),i,i,-18.6%,-4.3%,3.3%[9.24 µM],-7.2%
COc1ccc(CN(C)CC(O)COC(c2ccccc2)c2ccccc2)c(OC)c1OC (stereo not drawn),i,i,23.1µM*,?,?,-45.7%
CCc1ccc(NC(=O)COCc2cc(-c3ccc(F)cc3)on2)cc1,i,i,·,-1.2%,·,-23.5%
CC1(C(=O)NCc2cccs2)Cc2c(-c3ccc4c(c3)OCO4)ccnc2O1 (stereo not drawn),5.17µM*,?,?,-22.2%,?,2.6%
Cc1ccn2c(C(C)O)nnc2c1 (stereo not drawn),i,i,-0.9%,-9.0%,-0.4%,-3.4%
O=C(Nc1nc2c(F)cccc2s1)c1ccc([N+](=O)[O-])o1,i,i,1.4%,3.6%,-6.6%,-20.1%
CCCCNC(=O)c1cccc2c(=O)c(C)c(-c3ccccc3)oc12,i,?,-17.4%,-5.2%,-13.5%,10.6%
CCNC(=S)N(Cc1cc2cccc(C)c2[nH]c1=O)C1CCCC1,?,18.4µM*,9.1%,9.4%,0.2%,0.0%
